# CHO-K1 Ca antag = nonselective inhibitor or artifact in parental CHO-K1 cells; ATP-induced calcium, Fluo-8 fluorescence; 360,000 compounds, 0.6% hits; inhibition, % at 3 µM; AID 602250;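 active = inhibition above a per-plate cutoff, the plate's mean sample inhibition plus 3 SD, cut at about 24% in these data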;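 note: 0% = DMSO plus EC80 ATP and 100% = DMSO alone without ATP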
# ANO1 activ = TMEM16A chloride channel activators or potentiators, primary screen, cell-based, HTS. AID 623877, 2012. Anoctamin-1 (Mus musculus), Q8BHY3. B-score at 10 µM. HEK293 TMEM16A/YFP-H148Q/I152L, iodide quench fluorescence; stronger effect = lower value. 340,000 compounds, 0.3% hits;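 active = fluorescence-ratio B-score plate-corrected deviation score at least 3 library SD below zero, with starting fluorescence score within 5 deviations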;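 note: channel opened by trigger with iodide after compound preincubation; score built on the fluorescence ratio of max minus min over baseline; more negative score means more quench and so TMEM16A activation or potentiation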
# NTR1 ag = agonists of human NTR1, primary screen, imaging, U2OS cells, beta-arrestin-GFP, high content; Neurotensin receptor type 1 (Homo sapiens), P30989; NTR1-U2OS beta-arrestin-GFP spot imaging, agonist mode; activation, % at 20 µM; 330,000 compounds, 0.17% hits;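 active = activation at or above 40% of the spot to cytoplasm intensity ratio, with at least 20 cells analyzed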;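 note: 0% = DMSO without peptide and 100% = 100 nM NTR1 peptide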
# Target sequence (P30989 whole entry, looked up): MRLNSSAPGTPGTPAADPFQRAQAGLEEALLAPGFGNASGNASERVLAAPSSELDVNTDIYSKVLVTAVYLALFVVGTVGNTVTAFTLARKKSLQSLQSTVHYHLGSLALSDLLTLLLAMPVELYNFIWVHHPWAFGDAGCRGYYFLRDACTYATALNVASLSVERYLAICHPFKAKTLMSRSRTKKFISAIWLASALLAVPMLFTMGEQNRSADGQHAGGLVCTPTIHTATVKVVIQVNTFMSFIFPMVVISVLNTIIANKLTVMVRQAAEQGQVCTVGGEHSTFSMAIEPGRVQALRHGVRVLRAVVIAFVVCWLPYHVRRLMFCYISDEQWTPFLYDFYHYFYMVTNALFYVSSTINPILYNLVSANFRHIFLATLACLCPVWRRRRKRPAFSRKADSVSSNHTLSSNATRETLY
# M1 ag parental = counter-screen for M1 agonists: effect in parental CHO-K1 cells; AID 602248, 2012; Fluo-8 calcium fluorescence; scaled to maximal ATP response, vehicle zero; activation, % at 3 µM; 360,000 compounds, 0.48% hits; in the data active = activation above about 15%;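 note: untransfected CHO-K1 host cells lacking M1 receptor as counterscreen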
# ANO1 block = TMEM16A chloride channel inhibitors, primary screen, cell-based, HTS; Anoctamin-1 (Mus musculus), Q8BHY3; HEK293 TMEM16A/YFP iodide influx fluorescence, ionomycin; normalized B-score (activity score, 25-100; higher = stronger inhibition) at 10 µM; 310,000 compounds, 1.2% hits; AID 588511, 2011;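 active = ratio plate-corrected score three or more library SD toward inhibition, starting fluorescence score within five deviations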;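 note: score derived from kinetic fluorescence span divided by baseline fluorescence per well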
# M1 PAM parental = nonselective calcium activators in parental CHO-K1 cells, primary screen, counter-screen for M1 PAM project, cell-based, Fluo-8 calcium fluorescence, full deck, 1536-well; ATP EC20; 0% at ATP EC20, 100% at ATP max; activation, % at 3 µM; 360,000 compounds, 0.02% hits;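 active = activation above the run cutoff, the mean activation of all test compounds plus 3 SD, cut at about 40% in these data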;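 note: peak over basal fluorescence ratio in a 140 s read after ATP addition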
# Numbers without * were called inactive; i = inactive; nt = no result given. Only some compounds are listed: those with a hit (about 2.2% of all), similar ones and a draw of the others.
SMILES,CHO-K1 Ca antag,ANO1 activ,NTR1 ag,M1 ag parental,ANO1 block,M1 PAM parental
COc1cc(/C=C2/SC(=S)N(CC3CCCO3)C2=O)ccc1O (stereo unspecified),15.1,i,-1.1,18.0*,i,4.6
O=C(O)c1ccccc1C(=O)c1ccc(F)c(F)c1,-11.7,i,nt,0.0,nt,-0.5
COc1cc2[nH]c(=O)n(CCCCCC(=O)NC3CCCC3)c(=O)c2cc1OC,-10.7,i,2.7,0.3,i,-10.6
O=C(NC(c1ccc(-c2ccccc2)cc1)c1cnccn1)C1CCN(CCN2C(=O)c3ccccc3C2=O)CC1 (stereo unspecified),29.6*,nt,nt,0.2,nt,-14.4
CCN(CC)C(=O)C1=C(C)N(CCC2=CCCCC2)C(=O)C(CC(=O)NCC2CCCCC2)C1 (stereo unspecified),24.7*,nt,nt,-0.6,nt,-13.1
COC(=O)c1ccc(OS(=O)(=O)c2ccc(NC(C)=O)cc2)cc1,24.4*,i,1.0,4.5,i,-13.7
COc1ccc(C(=O)NCCSCc2ccccc2C)cc1,30.4*,i,-4.4,-0.1,i,-8.3
Cc1cc(C(=O)CN2C(=O)NC(C)(c3ccc(F)c(F)c3)C2=O)c(C)n1C1CC1 (stereo unspecified),-2.2,nt,nt,11.9,nt,21.2
Cc1ccc(Cn2c(C3CCCN3c3nc(-c4ccc(F)cc4)cs3)nc3cc(C(F)(F)F)ccc32)cc1 (stereo unspecified),-13.4,-9.46*,-3.6,0.3,i,9.8
CN(C)c1ccc(/C=C2\C(=N)N3N=C(CC(=O)N4CCCCC4)SC3=NC2=O)cc1,10.5,-5.52*,-4.0,3.0,i,-13.3
COc1cccc(C(=O)C2CCCN(Cc3cn(CC(N)=O)c4ccccc34)C2)c1 (stereo unspecified),32.5*,i,0.1,-0.1,i,-10.8
Cn1ncc([N+](=O)[O-])c1C(=O)Nc1ccccc1C#N,-2.5,nt,nt,0.0,nt,-5.3
CSc1ccc(NC(=O)C2(C)CCN2C(=O)c2cc(C)n(C)n2)cc1 (stereo unspecified),-4.5,nt,nt,3.0,nt,1.9
COc1ccc(C)cc1Nc1n[n+](-c2ccccc2)c(-c2c(OC)ccc3ccccc23)s1,16.2,i,10.2,16.3*,100*,0.8
Oc1c(Cl)cc(Cl)cc1Sc1cc(Cl)cc(Cl)c1O,nt,nt,1.2,nt,100*,nt
CC(=O)Nc1ccc(OCC(O)CN2C(C)CCCC2C)cc1 (stereo unspecified),32.0*,i,-0.1,-0.1,i,-15.4
O=C(Nc1ccncc1)c1cc2ccccc2cc1O,-8.3,i,5.1,16.1*,i,4.8
CC(=O)Nc1ccc(CN(C)c2c(C)nc3ccc(C(=O)NCCCN4CCCC4=O)cn23)cc1,-20.4,nt,nt,0.3,nt,13.5
Cc1ccccc1C(=O)N1CCC[C@@H]1C(=O)N1CCC[C@H]1C(=O)NCc1ccncc1,-12.2,nt,nt,0.8,nt,17.1
Cc1ccc(NS(=O)(=O)c2cc(C(=O)NCCSc3ccc(C)cc3)ccc2C)cc1,-15.6,i,6.6,1.0,i,21.7
COc1ccc(Cl)cc1NC(=O)NC(C)c1ccncc1 (stereo unspecified),28.5*,i,0.7,-0.3,i,-6.8
COc1ccccc1CCN=C(N)NS(=O)(=O)c1ccc(C)cc1,6.3,i,-1.7,17.4*,i,9.4
CC1=C(C(=O)OCc2ccccc2)C(c2ccc(Br)cc2)NC(=O)N1CCCCCC(=O)O (stereo unspecified),2.9,i,2.6,-0.5,i,-15.4
CCOC1=C2[C@@H](CN(S(=O)(=O)c3ccccc3C)[C@H]2c2ccc(Cl)cc2)[C@H]2C(=O)NC(=O)[C@H]2C1,5.0,nt,nt,0.9,nt,15.2
O=C(c1ccc(N2C(=O)c3ccccc3C2=O)cc1)N1CCN(S(=O)(=O)c2ccccc2F)CC1,-9.9,nt,nt,3.7,nt,13.5
O=C1CCCCC(=O)[C@H](OC(=O)c2ccccc2)C[C@H](c2ccccc2)O1,-11.8,nt,nt,0.0,nt,21.9
Cc1c(OCC(=O)N2CCC(C(=O)O)CC2)ccc2c3c(c(=O)oc12)CCCC3,2.2,i,-1.2,0.3,i,-11.4
CCOc1ccc2[nH]c3c(NCCCOC)ncnc3c2c1,-7.1,i,2.0,2.0,i,3.2

# Screening data as filed in PubChem BioAssay.
